Screens from PubChem BioAssay.
GPT2 inh – GPT2 alanine aminotransferase inhibition | Q8TD30 | Recombinant GPT2, coupled pyruvate oxidase/HRP Amplex Red fluorescence | Potency, µM (top dose mostly 57.7 µM), for the others: at the highest dose activity change, negative = inhibition, hits mostly inhibitors | 100,000 compounds, 0.25% hits; further: on the % scale 0 is the no-effect control and ±100 the full control effect; nearly all actives have a fitted effect of over 60% in size
Target sequence (Q8TD30 whole entry, looked up): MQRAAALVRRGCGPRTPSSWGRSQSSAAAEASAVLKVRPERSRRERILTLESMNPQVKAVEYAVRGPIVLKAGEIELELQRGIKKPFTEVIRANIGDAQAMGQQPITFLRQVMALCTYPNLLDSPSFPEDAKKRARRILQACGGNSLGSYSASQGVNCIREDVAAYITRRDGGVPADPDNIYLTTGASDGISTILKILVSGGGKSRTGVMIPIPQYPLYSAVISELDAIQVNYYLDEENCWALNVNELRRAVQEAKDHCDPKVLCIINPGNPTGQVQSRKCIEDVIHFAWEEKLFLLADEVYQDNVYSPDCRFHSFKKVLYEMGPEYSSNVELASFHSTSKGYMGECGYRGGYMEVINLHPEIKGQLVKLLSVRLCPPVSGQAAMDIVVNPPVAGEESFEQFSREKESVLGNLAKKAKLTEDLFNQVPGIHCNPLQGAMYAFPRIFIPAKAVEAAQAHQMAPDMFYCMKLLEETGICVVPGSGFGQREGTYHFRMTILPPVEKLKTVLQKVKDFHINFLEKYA
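Inhibition is scored from Amplex Red fluorescence generated when pyruvate oxidase and HRP act on pyruvate released by GPT2. Reactions contain 10ng/uL enzyme, 250uM a-KG and 2mM L-alanine and run 30 min at room temperature.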
FLuc inh – Photinus pyralis luciferase inhibition; P08659; purified P. pyralis luciferase, luminescence, biochemical; Potency, µM (doses to about 115 µM), hits mostly inhibitors; 76,000 compounds, 2.5% hits; AID 1347043; further: on the % scale 0 is the no-effect control and ±100 the full control effect; nearly all actives have a fitted effect of over 65% in size
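FLuc 10nM, D-luciferin 10uM, ATP 10uM, Mg acetate 10mM, Tris acetate pH 7.5, Tween/BSA; cpd qHTS; enzyme added last; CCD luminescence.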
hNpr1 antagonist – antagonists of human natriuretic peptide receptor Npr1 | 76,000 compounds, 1.6% hits | P16066 | Potency, µM (top dose mostly 46.3 µM), for inactives: top-dose activity change, negative = inhibition, usual class: inhibitors | HEK293 hNpr1 GloSensor cGMP, ANP-stimulated luminescence | AID 1347048; calls by dose curve; further: on the % scale 0 is the no-effect control and ±100 the full control effect; nearly all actives have a fitted effect of over 60% in size
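Compound pre-incubated 30 min at room temperature on GloSensor-loaded HEK293 cells stably carrying hNpr1 and the pGS-40F cGMP biosensor. Stimulation uses hNppA at 0.1 nM final; luminescence is taken at baseline and 20 min post-agonist.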
HEK293 tox – cytotoxic compounds in HEK 293 cells. 94,000 compounds, 6.6% hits. AID 1345083. HEK 293 viability, ATP luminescence (CellTiter-Glo), 48-72 h. Potency, µM (highest dose often 115 µM), inactives show top-dose activity change, negative = cytotoxicity, hits mostly inhibitors; further: on the % scale 0 is the no-effect control and ±100 the full control effect; nearly all actives have a fitted effect of over 60% in size
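HEK 293 cells at 250 cells/well were exposed to compounds by pintool transfer for 48 or 72 hr at 37 degree Celsius, 5% CO2. Viability was read as ATP-coupled luminescence with CellTiter-Glo after 10 min at room temperature.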
3T3 cytotox – cytotoxic compounds in NIH 3T3 cells; NIH 3T3 viability, CellTiter-Glo ATP luminescence, 48-72 h; Potency, µM (doses to about 96.7 µM), without a hit: top-dose activity change, negative = cytotoxicity, actives largely listed as inhibitors; 94,000 compounds, 4.3% hits; further: on the % scale 0 is the no-effect control and ±100 the full control effect; nearly all actives have a fitted effect of over 55% in size
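Cytotoxicity was measured by CellTiter-Glo ATP luminescence after 48 or 72 h compound exposure at 37 °C. Mouse NIH 3T3 fibroblasts were seeded at 400 cells/well and dosed by 23 nL pin transfer.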
NPR1 antag cnf – hNpr1 antagonism, confirmation assay | shares compounds with hNpr1 antagonist | HEK293 hNpr1 cGMP GloSensor luminescence, ANP-stimulated | Potency, µM (highest dose often 57.6 µM), for inactives: at the highest dose activity change, negative = inhibition, most hits filed as inhibitors | 1,400 compounds, 76% hits | AID 1347044; calls by dose curve; further: nearly all actives have a fitted effect of over 70% in size
Npr2 selectivity – hNpr2 antagonism, selectivity versus Npr1. shares compounds with hNpr1 antagonist. Potency, µM (highest dose often 57.6 µM), inactives show top-dose activity change, negative = inhibition, hits mostly inhibitors. 1,400 compounds, 67% hits. AID 1347046. HEK293 hNpr2 GloSensor cGMP luminescence, CNP-stimulated; calls by dose curve; further: nearly all actives have a fitted effect of over 70% in size
FLuc inh counter – FLuc enzyme inhibition, Npr1 counter-screen. shares compounds with hNpr1 antagonist. purified FLuc enzyme, luminescence, Km substrate. Potency, µM (series often up to 57.6 µM), without a hit: at the top dose activity change, negative = inhibition, most hits filed as inhibitors. 1,400 compounds, 0.7% hits; further: 0% is about no effect
GloSensor cGMP – reduces cGMP signal in GloSensor control cells. Potency, µM (highest dose often 57.6 µM), without a hit: top-dose activity change, negative = inhibition, most hits filed as inhibitors. 1,400 compounds, 69% hits. HEK293 GloSensor cGMP, SNP-stimulated, luminescence. shares compounds with hNpr1 antagonist; calls by dose curve; further: on the % scale 0 is the no-effect control and ±100 the full control effect; nearly all actives have a fitted effect of over 70% in size
The depositor's hits bear a star; [ ] = dose if it differs, or a comment. Rows were chosen to be rich in hits. Some 10% of all compounds tested hit in one or more screens of this group. Unless noted, the call rests on the fitted dose curve; in most records, active means well fitted curve in the direction sought with a large enough effect; inconclusive means small, poorly fitted or top-dose-only effect, or another doubt; inactive means no such curve, though single readings can be large; an effect the other way counts as inactive or inconclusive. Potency means the concentration at half of the fitted maximal effect.

How did O=C1Nc2ccccc2CN(CC2CCCCC2)C12CCNCC2 do in these assays?
GPT2 inh: -9.6%; HEK293 tox: 35.5µM*; 3T3 cytotox: inconclusive; NPR1 antag cnf: 19.3µM*; Npr2 selectivity: 6.11µM*; FLuc inh counter: 2.9%; GloSensor cGMP: -21.3%

What do the screens show for `CC(C)C[C@@H]1N[C@H](C(=O)NCCN2CCOCC2)Cc2cn(Cc3ccccn3)c3cccc1c23`?
GPT2 inh: inactive; FLuc inh: inactive; hNpr1 antagonist: -7.5%; HEK293 tox: inconclusive; 3T3 cytotox: inconclusive

What do the screens show for `CC1=C[C@@H](CNC(=O)c2cncnc2)[C@H](C(C)C)C[C@H]1Cc1nnc(-c2ccccc2F)o1`?
GPT2 inh: inactive; FLuc inh: inactive; hNpr1 antagonist: -7.7%; HEK293 tox: inconclusive; 3T3 cytotox: inconclusive

What do the screens show for `O=C(Nc1ccc(Cl)cc1)c1nc2c(o1)CCN(CC1CC1)CC2`?
GPT2 inh: inactive; FLuc inh: inactive; hNpr1 antagonist: inconclusive; HEK293 tox: inconclusive; 3T3 cytotox: inconclusive; NPR1 antag cnf: inconclusive; Npr2 selectivity: -25.8%[86.2 µM]; FLuc inh counter: -22.2%[86.2 µM]; GloSensor cGMP: inconclusive

How did O=C1NCc2ccccc2CC12CCCN(CC1CC=CCC1)C2 (centres undefined) do in these assays?
GPT2 inh: -6.2%; HEK293 tox: -2.9%; 3T3 cytotox: inactive; NPR1 antag cnf: -20.5%; Npr2 selectivity: -13.5%; FLuc inh counter: 1.2%; GloSensor cGMP: 6.4%

Results for Cc1oc(-c2ccccc2)nc1CN1CCCC(C(=O)NCCc2noc(-c3ccccc3)n2)C1 (centres undefined) ?
GPT2 inh: -7.4%; FLuc inh: inactive; hNpr1 antagonist: 12.6µM*; HEK293 tox: inconclusive; 3T3 cytotox: inconclusive; NPR1 antag cnf: inconclusive; Npr2 selectivity: inconclusive; FLuc inh counter: 4.9%; GloSensor cGMP: inconclusive

How did CCc1ccc(C(=O)N2CCC(Cc3nc(-c4ccc(F)cc4)no3)CC2)cc1 do in these assays?
GPT2 inh: 0.0%; FLuc inh: inactive; hNpr1 antagonist: 1.26µM*; HEK293 tox: inconclusive; 3T3 cytotox: inconclusive; NPR1 antag cnf: 1.53µM*; Npr2 selectivity: 1.72µM*; FLuc inh counter: 4.2%; GloSensor cGMP: 1.53µM*

Results for CCOC(=O)[C@H]1C[C@]2(CCCCN(CCOC(C)=O)C2=O)N(C(=O)OCC)[C@H]1c1ccco1 ?
HEK293 tox: inconclusive; 3T3 cytotox: -22.4%

How did OCC1(CCOc2ccccc2)CCCN(c2ncnc3sccc23)C1 (centres undefined) do in these assays?
GPT2 inh: -8.9%; FLuc inh: inactive; hNpr1 antagonist: 1.78µM*; HEK293 tox: inconclusive; 3T3 cytotox: inconclusive; NPR1 antag cnf: 2.73µM*; Npr2 selectivity: 3.85µM*; FLuc inh counter: -0.4%; GloSensor cGMP: 2.17µM*

How did Cc1ccccc1C(=O)N1CCN(c2cc(-c3ccc(Cl)cc3)[nH]n2)CC1 do in these assays?
GPT2 inh: 0.4%; FLuc inh: inactive; hNpr1 antagonist: 11.2µM*; HEK293 tox: inconclusive; 3T3 cytotox: inconclusive; NPR1 antag cnf: 19.3µM*; Npr2 selectivity: 24.3µM*; FLuc inh counter: -5.6%; GloSensor cGMP: 17.2µM*
